Screening data (PubChem)
This excerpt belongs to a sample that is enriched for hits.
TDP-43 rescue – inhibitors of TDP-43 toxicity in yeast. yeast TDP-43 toxicity rescue, BacTiter-Glo growth, 24 h. Potency, µM (series often up to 46.1 µM), most hits filed as activators. 0.45% of 45,000 active. AID 1347073; active = well fitted activation curve with a large enough effect; also: 0% is about no effect; nearly all actives have a fitted effect of over 55% in size
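TDP-43-expressing yeast, pregrown in raffinose, seeded at OD600 0.02 in galactose medium with compound for 24 hr at 30 deg C. Growth read by BacTiter-Glo luminescence, so rescue of toxicity appears as activation.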
An asterisk follows results filed as active; i = inactive. Potency is read from the fitted curve at half-maximal effect.

SMILES	TDP-43 rescue
CC(C)(C)c1ccc(OCC(=O)NNC(=S)NC(=O)c2ccccc2[N+](=O)[O-])c(Br)c1	11µM*
COc1cccc(-c2nc3ccccc3s2)c1O	i
CCOC(=O)CN1C(=O)N(CC(=O)OCC)C(c2ccccc2)(c2ccccc2)C1=O	i
COc1cc(OC)cc(C(=O)OCc2ccc([N+](=O)[O-])cc2)c1	i
CN(C)c1ccc(C(=O)Nc2ccc(-c3nc4ccccc4o3)cc2)cc1	i
COc1ccc(CNC(=O)CSc2cc(=O)n(C)c3ccccc23)cc1	i
CC(C)c1ccccc1NC(=O)COC(=O)COc1ccccc1[N+](=O)[O-]	i
COc1nc(Nc2ccc([N+](=O)[O-])cc2)nc(NC2CCCCC2)n1	16µM*
COC(=O)Oc1ccc(/C=C/C(=O)OC(C)C)cc1OC(=O)OC	14µM*
O=C(CCCSc1ccc(Cl)cc1)Nc1ccccc1O	11µM*
CC(C1CC2CCC1C2)n1c(-c2cccs2)n[nH]c1=S (stereo unspecified)	14µM*
CCC(CC)c1nnc(NC(=O)CCc2ccccc2OC)s1	i
COc1cc(/C=N/NC(=O)CN2CCCCC2)ccc1OCc1ccccc1	i
O=P(CCCO)(Cc1ccccc1)Cc1ccccc1	i
COc1cc(/C=N/NC(=O)CN2CCOCC2)ccc1OCc1ccccc1	i
CCC(C)/C(C)=N/NC(=O)c1ccccc1OCCOc1ccccc1 (stereo unspecified)	i
Cc1onc(-c2ccccc2)c1C(=O)NC(=S)NNC(=O)c1ccco1	i
CN1CCN(S(=O)(=O)c2ccc(NCc3ccc4c(c3)OCO4)nc2)CC1	i
CC(CC(=O)NNC(=O)c1cccc(Cl)c1)c1ccccc1 (stereo unspecified)	i
CC(=O)Nc1c(O)nc(SCC(=O)Nc2nnc(SCc3ccccc3)s2)[nH]c1=O	i
Cc1cccc(Nc2c3c(nc4nncn24)CCC3)c1	i
O=C(CCc1ccc(O)c(O)c1)NNC(=S)Nc1ccc(Br)cc1Cl	i
COc1ccc2nc(N3CCCCC3)c(/C=C3\SC(=S)NC3=O)cc2c1	i
CCOC(=O)c1c(NC(=O)c2cc(OCC)c(OCC)c(OCC)c2)sc2c1CCCCC2	i
O=S(=O)(NCc1ccco1)c1ccc2ccccc2c1	11µM*
SMILES	TDP-43 rescue
CC(C)CCNC(=O)CCCCn1c(=O)[nH]c2ccsc2c1=O	i
CC1CC(OC(=O)c2ccccc2C(=O)c2ccc(Cl)cc2)C(=O)O1 (stereo unspecified)	i
COc1cccc(CC(=O)N2CCN(c3ccccc3[N+](=O)[O-])CC2)c1	i
O=C(CCN1C(=O)c2ccc([N+](=O)[O-])cc2C1=O)Nc1ccccc1C(=O)O	i
CCC(=O)NC(=S)Nc1ccc(OC)cc1OC	i
c1ccc(-c2cc3nc(NCc4cccs4)ccn3n2)cc1	i
O=S(=O)(c1ccc(F)cc1)N1CCN(CC(O)COCC2CCCO2)CC1 (stereo unspecified)	i
O=C(Nc1cccc(S(=O)(=O)Nc2ccc(Cl)cc2)c1)c1cc2c(s1)CCCC2	i
O=C(Nc1ccc(Cl)cn1)c1ccc(COc2ccccc2Br)o1	11µM*
COc1ccccc1Nc1ccc(C(=O)O)cc1[N+](=O)[O-]	i
COC(=O)C1C(=O)C2=C(CC1C)Nc1ccccc1NC2c1ccc(C)s1 (stereo unspecified)	i
Cc1ccc(S(=O)(=O)N2CCC(N3CCN(C)CC3)CC2)cc1Cl	i
COc1ccc(NC(=O)Cc2ccsc2)c(OC)c1	i
CCN(CCn1cccn1)C(=O)c1cc(COc2cc(C)ccc2C)on1	i
COc1cccc(CNC(=O)Cn2nc([N+](=O)[O-])c(Br)c2C)c1	i
O=C(Nc1ccccc1C(=O)N/N=C/c1ccncc1)c1ccccc1	i
COc1ccc(Cn2c(=O)[nH]c3cc(C(=O)N4CCN(c5ccc(C(C)=O)cc5)CC4)ccc3c2=O)cc1	i
COc1ccccc1C(=O)NCC(=O)OCC(=O)N1CC(C)OC(C)C1 (stereo unspecified)	i
O=C(Nc1ccc2c(c1)CCC2)c1cccc(F)c1	16µM*
Cc1nc(C)c(C(=O)OCC(=O)NCc2ccccc2Cl)s1	i
COC(=O)c1ccc(CNC(=O)C2CCC(=O)N(CCN3CCOCC3)C2)cc1 (stereo unspecified)	i
O=C1CC(N2CCSCC2)C(=O)N1c1ccccc1 (stereo unspecified)	i
CNc1cncc(-c2ccccc2CO)n1	i
CN(C)S(=O)(=O)c1ccc(-c2csc(N/N=C/c3ccc(O)cc3)n2)cc1	i
O=C(COC(=O)c1c(Cl)ccc(Cl)c1Cl)NCC1CCCO1 (stereo unspecified)	14µM*
SMILES	TDP-43 rescue
COCCNC(=O)C1(C)CCCN(C(=O)c2c(F)ccc(C)c2F)C1 (stereo unspecified)	i
Cc1cc(NCc2ccccn2)n2ncc(-c3ccccc3)c2n1	8.9µM*
CC1(C(=O)NS(=O)(=O)c2cccc(C#N)c2)CCN1C(=O)c1cccc2ccccc12 (stereo unspecified)	i
COc1ccccc1NC(=O)N1C2CCCC1CC(NC(=O)c1ccccc1)C2 (stereo unspecified)	i
CC(=O)Nc1ccc(NC(=O)c2c(C)nn(Cc3ccccc3Cl)c2C)cc1	i
Cc1ccc(-c2csc(C(C)(O)c3cccc(F)c3)n2)cc1C (stereo unspecified)	i
COc1cccc(N2CCN(C(=O)c3ccc(CS(=O)c4ccc(C)cc4)o3)CC2)c1 (stereo unspecified)	i
CC1CCCC(NC(=O)C2N(CCCN3CCCC3)C(=O)C3C(C(=O)Nc4cccc(Cl)c4)C4C=CC32O4)C1C (stereo unspecified)	i
COc1ccc(-n2c(C)c(C)c3c(NCCCN(C)C)ncnc32)cc1	i
COc1ccc(/C=C2/C(=O)N(c3nc4ccccc4s3)N=C2CSc2ccc(Cl)cc2)cc1	i
COc1ccc(CC(=O)Nc2nc(-c3ccc(OC)c(OC)c3)cs2)cc1OC	i
O=C(NC(=S)Nc1ccc2c(c1)OCCO2)c1cccc(Br)c1	13µM*
CN(C)c1nc(Oc2ccc(/C=N/O)cc2)nc(N(C)C)n1	11µM*
O=C(CSc1nc2cc(Cl)ccc2s1)NCc1ccc2c(c1)OCO2	i
CCN(CC)S(=O)(=O)c1ccc(OC)c(NC(=O)CSc2cc(C)ccc2C)c1	i
COc1ccccc1N1CCN(c2c3c(nc4nncn24)CCC3)CC1	i
OCCN1CCN(c2ncnc3c2ncn3[C@H]2CN(Cc3ccc(Cl)cc3)C[C@@H](CO)O2)CC1	i
COCc1cc(C)n(CC(=O)Nc2ccc(N3CCOCC3)c(Cl)c2)c(=O)c1C#N	i
Fc1ccc(-c2csc3ncnc(Cl)c23)cc1	14µM*
CCc1nc2c(OCC(=O)C(C)(C)C)cccn2c1N(C)C(=O)CC(C)C	i
Cc1ccn(CC(=O)N2CCCC(N3CCN(Cc4ccc5c(c4)OCO5)CC3)C2)n1 (stereo unspecified)	i
CC1=C(C(=O)N2CCN(c3cccc(C)c3C)CC2)C2(CCCCC2)OC1=O	i
OC(CNc1ncnc2sccc12)c1ccccc1 (stereo unspecified)	i
Cc1ccc(NC(=S)N2CCN(C(=O)c3ccccc3)CC2)c(C)c1	i
CC(O)(c1ccccc1)c1nc(-c2cccc(C(=O)O)c2)cs1 (stereo unspecified)	i
SMILES	TDP-43 rescue
CCCS(=O)(=O)NC(=O)C1(C)CCN(C(=O)c2cccc(C(F)(F)F)c2)C1 (stereo unspecified)	i
Cc1cccc(OCCOC(=O)c2c(-c3ccccc3)noc2C)c1	i
Cc1ccccc1-c1nc2c3c(-c4ccccc4)c(-c4ccccc4)oc3ncn2n1	i
Cc1ccc(C(=O)N2CCN(S(=O)(=O)c3cc(Br)ccc3Br)CC2)o1	14µM*
CCC(CC)c1nnc(NC(=O)c2cccc(S(=O)(=O)N3CCOCC3)c2)s1	i
CCOC(=O)NC(=S)Nc1cccc(NC(=S)NC(=O)OCC)c1	i
Cc1ccc(NC(=O)Cn2ccc(=O)[nH]c2=O)cc1	i
COC(=O)c1cc(Sc2cccc(Cl)c2Cl)ccn1	13µM*
CC1(C(=O)NS(=O)(=O)c2ccc(F)cc2F)CCN1C(=O)c1ccc(C2CCCCC2)cc1 (stereo unspecified)	i
COc1ccc(-c2onc(C)c2-c2cnn(-c3ccccc3)c2)c(O)c1C	i
